{
  "source": "PubChem BioAssay (NCI)",
  "note": "The panel holds about 83,000 compounds, 20% with a hit somewhere; the sample as a whole holds those more often.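 Values shown are percent growth following 48 h exposure of cells in 96-well plates to a single concentration of compound; below 10 was considered active.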 Values without a mark were called inactive.",
  "data": [
    {"system": "SK-MEL-28 melanoma", "assay": "NCI-60 one-dose screen, 48 h (100 = growth as untreated, 0 = no growth, -100 = all killed)", "conditions": "10 µM unless noted", "values": [
      {"smiles": "Cc1ccc2c(n1)C(=O)C(Cl)=C(Nc1cccc(C(C)C)c1)C2=O", "growth": "63.1%"},
      {"smiles": "Cn1cc(-c2cc(N)n3nc(-c4cn(C)c5ccc(F)cc45)cc3n2)c2cc(F)ccc21", "growth": "92.4%"},
      {"smiles": "Cn1c(SCC(=O)c2cccs2)nc2ccccc2c1=O", "growth": "105%"},
      {"smiles": "CCCC(=O)NC(c1ccc(N(CC)CC)cc1)c1cc(C)c2cccnc2c1O", "note": "(configuration not stated)", "growth": "29.6%"},
      {"smiles": "COC(=O)C1CCCN(S(=O)(=O)/N=C2\\NC(=O)NC2=C(Cl)Cl)C1", "note": "(configuration not stated)", "growth": "105%"},
      {"smiles": "O=C(N/N=C/c1ccc([N+](=O)[O-])s1)c1[nH]c2ccc(Br)cc2c1-c1ccccc1", "growth": "38.5%"},
      {"smiles": "C=C1CC[C@H]2[C@@](C)(CCC3OC(c4ccc(OCc5cn(C6CC(OC(C)=O)C(OC(C)=O)C(COC(C)=O)O6)nn5)cc4)OC[C@]32C)[C@@H]1/C=C/C1=CCOC1=O", "note": "(some centres not stated)", "growth": "100%"},
      {"smiles": "COc1ccc([C@@H]2c3[nH]c4ccccc4c3CC3C(=O)N(C4CCN(Cc5c(F)cccc5F)CC4)CC(=O)N32)c(OC)c1", "note": "(some centres not stated)", "growth": "60.9% [5.26 µM]"},
      {"smiles": "O=C(N/N=C/c1ccc(Br)s1)c1[nH]c2ccc(Br)cc2c1-c1ccccc1", "growth": "63.1%"},
      {"smiles": "O=C1c2c(c3c4cccnc4[nH]c3c3ccc4ccccc4c23)C(=O)N1CCO", "growth": "102%"},
      {"smiles": "Nc1c(C(=O)Nc2ccc(C(F)(F)F)cc2)sc2nc(-c3cnccn3)cc(-c3cccs3)c12", "growth": "89.8%"},
      {"smiles": "CSc1ccc2c(c1)N(C(=O)/C(C#N)=C/c1c[nH]c3ccccc13)c1ccccc1S2", "growth": "58.5%"}
    ]}
  ]
}
